Publication PMC12864922, “TDP-43 directly inhibits mRNA accumulation in neurites through modulation of mRNA stability”
Whole data set: some 9,900 sequences, median “r (bound/input frequency ratio)” near 0.7, cut for the highest 2% near 6.5. This excerpt belongs to a sample that is enriched for the highest values.

B1: ENSMUSG00000042529.435|Kcnj12|146:150 (ssRNA)
RNA: GGGAGUUCUACAGUCCGACGAUCGCUUCGAUAUCCGCAUGCUAAGAGAGAGAGAGAGAGAGAGAGAGAGAGAGAGAGAGAGAGCUGCACAGGAUGAAGCAGCUGCCCUGAGCCCAUCUGGUGCUGUGCACCUGGUCCUUGUCCAGCCGAGGGCCUGGGGGCAGAAGAACACACCAUAGGGAGGCCCUUCAUACGGUGUCUGCCCUAUGUGAGGUCAUAGAAUGUUAAAUCUAUUUUAAACGGUGAAACUGGAGAAUUUUCAUGUUAUUUUCAAUAAUAGUGGUAUCUAAAGAUGUAGGCAACACUCUUGCGGUCGCACUAGUGUGGAAUUCUCGGGUGUCAAGG
B2: ENSMUSG00000035202.98|Lars2 (ssRNA)
RNA: GGGAGUUCUACAGUCCGACGAUCGCUUCGAUAUCCGCAUGCUAUCCUGCUCAGUACGAGAGGAACCGCAGCUAGCUUGUGUCUCCAGUGUCUUUUACCAUCACAGGCCCUGGCUCUGUGCUACCUCCCUAGAAUACCUGUGGUUCAUCACCUUCAGCUCACACUCCAUUCAGACAAUGCUCACUUAGGCCUACAAGCAAGGGAGAGGCUUAAGCACAAGGUCUUUAAGCUUGAUACUGUGCCUGGUCUCAAUGCCUAGAAAUUCCAACUUAACUGUCGCUAUCAUAAAGGAUUUUAAAUUUUUCUCUUGCGGUCGCACUAGUGUGGAAUUCUCGGGUGUCAAGG
B3: ENSMUSG00000090935.628|Synj2bp (ssRNA)
RNA: GGGAGUUCUACAGUCCGACGAUCGCUUCGAUAUCCGCAUGCUAGUCUUAAACUGAUUAGUAACACUAUGACUUACCCUGAGAUCUAAGUAUUGCUAUAAAGAGACUGAAGAGGAGAGAAUAAAGUAUUUUCCUAGGACUACAUAGUUGGUAAAAGAGAAUCAUGAUUUAAACUCUGGACUAUGGAUGGCAGUAUCAGUAAUAUUCCCUCAUAGCUAGCAGUCCUCAUGCAAGGUCUCUGAACAAAAGCAACGUAUCACCUGCAAAUGCUUGGGUUUCAUCCCAUUCUUAUGGAGUGAGAUGAGCUCUUGCGGUCGCACUAGUGUGGAAUUCUCGGGUGUCAAGG
B4: ENSMUSG00000061578.1408|Ksr2|69:73 (ssRNA)
RNA: GGGAGUUCUACAGUCCGACGAUCGCUUCGAUAUCCGCAUGCUACUCCACGGACCUCAGGCCCACUGUUUUCUCCAUGUCUGUCUGUACUGACUGUUGCAGAAUGAGCUGAUCAUACAUCUUGAUUCUCCAUUUUCCUUCUGGACCACAUGUCUCUUCCUUUUCCUUUUUAGAUCUGUCUUGCUCUCUGUCUCUCUCACUCAUUGCCAACAUGUUGCUGGGAAAGAAUAUUUGAUUUAGAUGCCAAUCAGGAAGGCAAGUAGGAUGGAUGGAUGAGUGAGUGGAUAGGUAGGUAUAUAAAUGGACUCUUGCGGUCGCACUAGUGUGGAAUUCUCGGGUGUCAAGG
B5: ENSMUSG00000031028.69|Tub|109:121;139:143 (ssRNA)
RNA: GGGAGUUCUACAGUCCGACGAUCGCUUCGAUAUCCGCAUGCUAUGGAGGUACAGAGGGAGAGGAAGCACAAGCCUGGCUGCUGUGGCUCAGCCAUCCACUCAGCCUACGAGUCAGAGACAGUGGGUGUCCCGGGAAGCAGGGGUACAGUGACACACACACAUACUACAGGGCACUCAAGCUCAUACUAGAAAAAGCUCUGGUGGUCAGCAGAAAGCACUCCCACUUCAAAAGGGCCCAUUAGGCCCAAAGGGGGUUAGGAGUGGUAGGGAUAGGUGCGUGGCAGGUCCCUGCUAGGAUUGCAGCUCUUGCGGUCGCACUAGUGUGGAAUUCUCGGGUGUCAAGG
B6: ENSMUSG00000028439.266|Fam219a|244:248 (ssRNA)
RNA: GGGAGUUCUACAGUCCGACGAUCGCUUCGAUAUCCGCAUGCUAUGCUGGUCUGGUCUGAGGGAGGAAAGCUGAGGCUGUAGCUCAGUGAGAUGGUGGCUCUCCCAUGGCUGAAGACAAGUGCAAGCAGAGAGAGCCUCAGGCUGCUGGGCCUCGGACCCACGAGCCUCCUCUCACUGAGCCAGUGCGGCCAGAGUGUCUCUCCUUCAGGCGCCCCACAUGCCAGCAUUUCCACCCUCUGGAUUCUCCUCACAUGUCACUCUCCAGGUGCCGGGGCCUAGAGUGGGCCACACAGAAGGAGGAGUCUCUUGCGGUCGCACUAGUGUGGAAUUCUCGGGUGUCAAGG
B7: ENSMUSG00000042529.487|Kcnj12 (ssRNA)
RNA: GGGAGUUCUACAGUCCGACGAUCGCUUCGAUAUCCGCAUGCUAGAUGUGCGUCUCACUGGCCUCUGCCUGCCUCUCCCGCCUGCGGAGCACUUACACUUCCUGGGGCCCCUGCAGCUGGACCAUGUACAGGGCUCCCUGGGGCUUGUCCUCAGGGGCAGAGAAGGACAUGGUGGCAGCAGCACUGAGAACAGGAGCAUGGCCUCUCUCAGACCCCAGGGCAGUCAUUCAGUCUUUUCCAUGGACACUCCCCACCGCUCCACAUACUGCCUCCGCCUCAUUCUUGGGCUCUUCCUGCCUUGCUGCUCUUGCGGUCGCACUAGUGUGGAAUUCUCGGGUGUCAAGG
B8: ENSMUSG00000004113.203|Cacna1b (ssRNA)
RNA: GGGAGUUCUACAGUCCGACGAUCGCUUCGAUAUCCGCAUGCUAGCAUCGUGGAUGAGGUACGGCCUCAGGAAGCAUCGGGUGGAUUGGGUGGGAGCUGCUCAGAGCAGCACGGGGGCUUGUGUCUUAGGGACAUUGACAGUGUCCAUCAGCAUGUCAGAGAAGCAGCUGUAGUGCCCGUGUUUCUCCCUGAGUCAUGGGUUCUGAAGAAGCCAGAGCGGCACAAUGCGUGCUUGCAUGAGGCACUUUCAGCCUUUUUAAAUCUGACUCUCAGGGAUGGGAUGCCUGCCAAGUAGGGUGUAAUCCUCUUGCGGUCGCACUAGUGUGGAAUUCUCGGGUGUCAAGG
B9: ENSMUSG00000058297.38|Spock2|23:27;31:44;53:64;78:84;93:102;108:133 (ssRNA)
RNA: GGGAGUUCUACAGUCCGACGAUCGCUUCGAUAUCCGCAUGCUAUCCAGUGGGGGAGGACUGGGGACACACGCUACACACAUACACACAUAUGAGAACACACACAUACAUGUGAGAUGUGACACACACAUGUGAGAACACACAUACUGAGAACACACACACACACACACACACACACAUGUGAGUCACCCAAAGGUCCCUAUGUUAUUGAUUUUCAAAUGCACACUUUCACACACAAGGAUACACUAACAGACCAAAAUCAAUGAGAUGUCCCUGAUCCUGCCCCUCAGCCCAACACCUGGAAUCUCUUGCGGUCGCACUAGUGUGGAAUUCUCGGGUGUCAAGG
B10: ENSMUSG00000058297.41|Spock2 (ssRNA)
RNA: GGGAGUUCUACAGUCCGACGAUCGCUUCGAUAUCCGCAUGCUAGGGAGUGUGGCUUGUGUGUAUGUGUGAUAUGAGAUGUGUGUGUAUGAUGUGAGAUGUGAGUGUGUGAUGUGAGAUGUGUGUAUGUGAGAUGUGUGUGUGUGUGUGUGUGUGUGUGAUGUGAGUCACCCAAAGGUCCCUAUGUUAUUGAUUUUCAAAUGCACACUUUCACACACAAGGAUACACUAACAGACCAAAAUCAAUGAGAUGUCCCUGAUCCUGCCCCUCAGCCCAACACCUGGAAUCCCUGCCCUGCCUAAUCACUCUUGCGGUCGCACUAGUGUGGAAUUCUCGGGUGUCAAGG
B11: ENSMUSG00000058297.37|Spock2 (ssRNA)
RNA: GGGAGUUCUACAGUCCGACGAUCGCUUCGAUAUCCGCAUGCUACCUGGCUCCAGUGGGGGAGGACUGGGGAGUGUGGCUUGUGUGUAUGUGUGAUAUGAGAUGUGUGUGUAUGAUGUGAGAUGUGAGUGUGUGAUGUGAGAUGUGUGUAUGUGAGAUGUGUGUGUGUGUGUGUGUGUGUGUGAUGUGAGUCACCCAAAGGUCCCUAUGUUAUUGAUUUUCAAAUGCACACUUUCACACACAAGGAUACACUAACAGACCAAAAUCAAUGAGAUGUCCCUGAUCCUGCCCCUCAGCCCAACACCCUCUUGCGGUCGCACUAGUGUGGAAUUCUCGGGUGUCAAGG
B12: ENSMUSG00000058297.38|Spock2 (ssRNA)
RNA: GGGAGUUCUACAGUCCGACGAUCGCUUCGAUAUCCGCAUGCUAUCCAGUGGGGGAGGACUGGGGAGUGUGGCUUGUGUGUAUGUGUGAUAUGAGAUGUGUGUGUAUGAUGUGAGAUGUGAGUGUGUGAUGUGAGAUGUGUGUAUGUGAGAUGUGUGUGUGUGUGUGUGUGUGUGUGAUGUGAGUCACCCAAAGGUCCCUAUGUUAUUGAUUUUCAAAUGCACACUUUCACACACAAGGAUACACUAACAGACCAAAAUCAAUGAGAUGUCCCUGAUCCUGCCCCUCAGCCCAACACCUGGAAUCUCUUGCGGUCGCACUAGUGUGGAAUUCUCGGGUGUCAAGG
B13: ENSMUSG00000058297.40|Spock2 (ssRNA)
RNA: GGGAGUUCUACAGUCCGACGAUCGCUUCGAUAUCCGCAUGCUAGGACUGGGGAGUGUGGCUUGUGUGUAUGUGUGAUAUGAGAUGUGUGUGUAUGAUGUGAGAUGUGAGUGUGUGAUGUGAGAUGUGUGUAUGUGAGAUGUGUGUGUGUGUGUGUGUGUGUGUGAUGUGAGUCACCCAAAGGUCCCUAUGUUAUUGAUUUUCAAAUGCACACUUUCACACACAAGGAUACACUAACAGACCAAAAUCAAUGAGAUGUCCCUGAUCCUGCCCCUCAGCCCAACACCUGGAAUCCCUGCCCUGCCCUCUUGCGGUCGCACUAGUGUGGAAUUCUCGGGUGUCAAGG
B14: ENSMUSG00000058297.39|Spock2 (ssRNA)
RNA: GGGAGUUCUACAGUCCGACGAUCGCUUCGAUAUCCGCAUGCUAGGGGGAGGACUGGGGAGUGUGGCUUGUGUGUAUGUGUGAUAUGAGAUGUGUGUGUAUGAUGUGAGAUGUGAGUGUGUGAUGUGAGAUGUGUGUAUGUGAGAUGUGUGUGUGUGUGUGUGUGUGUGUGAUGUGAGUCACCCAAAGGUCCCUAUGUUAUUGAUUUUCAAAUGCACACUUUCACACACAAGGAUACACUAACAGACCAAAAUCAAUGAGAUGUCCCUGAUCCUGCCCCUCAGCCCAACACCUGGAAUCCCUGCCUCUUGCGGUCGCACUAGUGUGGAAUUCUCGGGUGUCAAGG

Biological target: TDP-43 (Homo sapiens, UniProt Q13148 1-414)
Test: RNA Bind-n-Seq with designed 260-mer pool; 25 mM Tris-HCl, 150 mM KCl, 3 mM MgCl2, BSA (printed 500 mg/mL), 20 units/mL SUPERase IN; pH not stated; 500 nM RNA pool, 1 h, 4 C; TDP-43 5, 50, 500 nM; high values mean tight binding
Settings: protein: recombinant; tags: SBP (GST cleaved off with PreScission; pGEX-GST-SBP)
How it was run: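 The incubation lasted 1 h at 4 °C and used 500 nM of an in vitro-transcribed 260-nt 3′ UTR oligo pool with recombinant SBP-tagged TDP-43 at 5, 50 or 500 nM immobilized on streptavidin beads. It took place in 25 mM Tris-HCl, 150 mM KCl, 3 mM MgCl2, BSA and SUPERase IN. Bound RNA was washed, eluted with biotin, converted to cDNA, PCR-amplified and sequenced to give R, each oligo's normalized abundance in the bound sample divided by that in input. Two independent protein batches provided the duplicates.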

Sequence of TDP-43 (Q13148 whole entry): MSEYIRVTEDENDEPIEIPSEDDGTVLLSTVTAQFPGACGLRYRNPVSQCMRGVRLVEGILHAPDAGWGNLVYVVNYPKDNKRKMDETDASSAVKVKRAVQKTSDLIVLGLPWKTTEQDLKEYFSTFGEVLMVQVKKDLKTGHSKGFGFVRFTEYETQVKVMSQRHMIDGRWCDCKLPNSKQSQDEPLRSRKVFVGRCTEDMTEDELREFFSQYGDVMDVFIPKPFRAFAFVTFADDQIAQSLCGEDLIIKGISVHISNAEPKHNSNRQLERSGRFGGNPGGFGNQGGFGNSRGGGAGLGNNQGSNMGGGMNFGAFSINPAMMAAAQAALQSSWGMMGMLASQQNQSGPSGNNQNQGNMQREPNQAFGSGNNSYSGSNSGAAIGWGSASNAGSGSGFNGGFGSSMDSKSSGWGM

Binder | binding signal
B1 | 4.76 R (bound/input frequency ratio)
B2 | 0.339 R (bound/input frequency ratio)
B3 | 0.125 R (bound/input frequency ratio)
B4 | 0.845 R (bound/input frequency ratio)
B5 | 0.841 R (bound/input frequency ratio)
B6 | 0.614 R (bound/input frequency ratio)
B7 | 0.428 R (bound/input frequency ratio)
B8 | 1.21 R (bound/input frequency ratio)
B9 | 2.11 R (bound/input frequency ratio)
B10 | 5.21 R (bound/input frequency ratio)
B11 | 6.03 R (bound/input frequency ratio)
B12 | 6.55 R (bound/input frequency ratio)
B13 | 8.17 R (bound/input frequency ratio)
B14 | 5.98 R (bound/input frequency ratio)
